# Test results published in PubChem BioAssay.
# Active and inactive are the calls of the source. Unless noted, the rule behind the calls is not given here.
# How the values were obtained:
# [1] = system: Wnt5a (protein binding on small-molecule microarray); assay: small molecules binding Wnt5a protein – biophysical, small-molecule microarray, 635/667 nm fluorescence, primary screen (AID 1142); conditions: 635 nm fluorescence, higher = more signal;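 note: fluorescence read at 667 nm with signal to noise per printed feature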
# [2] = ATP-based viability of Huh7 replicon cells – cell-based, CellTiter-Glo luminescence, basal, 48 h, cytotoxicity control for HCV replication inhibitor project, primary screen (AID 1143); conditions: higher = more signal, called active from +8 up or from −8 down;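 note: Huh7 hepatoma cells carrying a hepatitis C replication reporter with no stimulus; test concentration not given here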
# [3] = Pseudomonas biofilm growth suppression – PAO1 strain, BacTiter-Glo luminescence, LB-PBS, primary screen (AID 1144); conditions: P. aeruginosa PAO1 biofilm, 12 h, higher = more signal
# [4] = basal CRE-LacZ reporter activity in PC12 – cell-based, unstimulated, primary screen (AID 1145); conditions: no forskolin, luminescence, 4.5 h, higher = more signal, called active from +8 up or from −8 down
# [5] = forskolin-driven CRE-LacZ activity in PC12 – cell-based, CRE-LacZ reporter, forskolin-stimulated, primary screen (AID 1146); conditions: luminescence, 4.5 h, higher = more signal, called active from +8 up or from −8 down;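 note: PC12 cells with 6xCRE LacZ reporter stimulated by forskolin 10 µM; beta-galactosidase reporter signal reflecting CREB driven transcription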
# [6] = target: Streptavidin (Streptomyces avidinii) (UniProt P22629); assay: compounds binding control protein streptavidin – biophysical, small-molecule microarray, 635/667 nm fluorescence, artefact control for SMM compound annotation, primary screen (AID 1147); conditions: higher = more signal;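 note: signal reflects streptavidin binding to arrayed compounds as a control protein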
# [7] = probe aInhba binding on compound microarray – biochemical, small-molecule microarray, 635/667 nm fluorescence, primary screen (AID 1148); conditions: higher = more signal;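 note: score merges 667nm spot fluorescence with signal-to-noise for antibody binding to printed compounds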
# Torsin-1A (Homo sapiens) [8] = target: Torsin-1A (Homo sapiens) (UniProt O14656); assay: TOR1A wild-type binding on microarray – cell lysate, small-molecule microarray, lysate, 635/667 nm, primary screen (AID 1149); conditions: COS7 hTOR1A-WT lysate, 635 nm fluorescence, higher = more signal
# Torsin-1A (Homo sapiens) [9] = target: Torsin-1A (Homo sapiens) (UniProt O14656); assay: torsin A mutant lysate binding on microarrays – cell lysate, small-molecule microarray, COS7 lysate, 635/667 nm fluorescence, primary screen (AID 1150); conditions: COS7 hTOR1A mutant lysate, 635 nm fluorescence, higher = more signal;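 note: score pools 667 nm emission and signal to noise measuring lysate protein binding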
# [10] = system: Sonic hedgehog protein (Shh); assay: Sonic hedgehog microarray binding compounds – biochemical, small-molecule microarray, 635/667 nm fluorescence, primary screen (AID 1151); conditions: 635 nm fluorescence, higher = more signal;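 note: Shh protein binding to compounds spotted on small-molecule microarray slides; score combines spot fluorescence intensity with signal-to-noise across triplicate slides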
# [11] = optical density shifts of acrAB sulA E. coli – strain DRC41, OD650, 48 h, E. coli filamentation inducer project, primary screen (AID 1152); conditions: higher = more signal, called active from +8 up or from −8 down;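 note: E. coli MC1000 strain DRC41 lacking acrAB efflux pump and sulA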
# [12] = probe aLefty1 binding on compound microarray – biochemical, small-molecule microarray, 635/667 nm fluorescence, primary screen (AID 1153); conditions: higher = more signal;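 note: score merges spot fluorescence with signal-to-noise ratio from the scanned slide images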
# [13] = plasmodial surface anion channel blockers, osmotic lysis – cell-based, P. falciparum Indochina, OD700, 1 h, primary screen (AID 1154); conditions: P. falciparum Indochina infected RBC osmotic lysis, higher = more signal, called active from +8 up or from −8 down
# [14] = plasmodial surface anion channel blockers, osmotic lysis – cell-based, P. falciparum Indochina, OD700, 2 h, primary screen (AID 1155);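 note: lysis reports solute entry through the parasite surface anion channel PSAC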; conditions: P. falciparum Indochina infected erythrocytes, higher = more signal, called active from +8 up or from −8 down
# [15] = changes in parasitized red cell lysis, either direction – P. falciparum Indochina, OD700, 3 h, PSAC antagonist project, primary screen (AID 1156); conditions: P. falciparum-infected erythrocytes, osmotic lysis, higher = more signal, called active from +8 up or from −8 down
# [16] = plasmodial surface anion channel blockers, osmotic lysis – cell-based, P. falciparum Indochina, OD700, 18 h, primary screen (AID 1157); conditions: P. falciparum Indochina infected erythrocytes, osmotic lysis OD700, 18 h; higher = more signal, called active from +8 up or from −8 down
# [17] = S6 kinase pathway phospho-S6 level changes – cell-based, A549, cytoblot, luminescence, serum-stimulated, primary screen (AID 1158); conditions: 5 h, higher = more signal;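 note: serum-stimulated A549 lung adenocarcinoma cells; signal is phosphorylated S6 detected by cytoblot immunostaining with HRP secondary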
# [18] = target: NADPH oxidase 2 (Homo sapiens) (UniProt P04839); assay: compounds shifting NOX2 Amplex Red fluorescence – cell-based, HEK293-NOX2, PMA-stimulated, NOX inhibitor project, primary screen (AID 1159); conditions: 45 min, higher = more signal, called active from +8 up or from −8 down; note: test concentration not given here
# [19] = target: NADPH oxidase 4 (Homo sapiens) (UniProt Q9NPH5); assay: compounds shifting NOX4 Amplex Red fluorescence – cell-based, HEK293-NOX4, tetracycline-induced, NOX inhibitor project, primary screen (AID 1160); conditions: HEK293-NOX4, Amplex Red H2O2 fluorescence, 45 min; higher = more signal, called active from +8 up or from −8 down
# [20] = target: NADPH oxidase 5 (Homo sapiens) (UniProt Q96PH1); assay: compounds shifting NOX5 Amplex Red fluorescence – cell-based, HEK293-NOX5, NOX inhibitor project, primary screen (AID 1161); conditions: HEK293-NOX5, ionomycin, 45 min, higher = more signal
# Chain of NADPH oxidase 5 (Homo sapiens) (Q96PH1 whole entry, looked up): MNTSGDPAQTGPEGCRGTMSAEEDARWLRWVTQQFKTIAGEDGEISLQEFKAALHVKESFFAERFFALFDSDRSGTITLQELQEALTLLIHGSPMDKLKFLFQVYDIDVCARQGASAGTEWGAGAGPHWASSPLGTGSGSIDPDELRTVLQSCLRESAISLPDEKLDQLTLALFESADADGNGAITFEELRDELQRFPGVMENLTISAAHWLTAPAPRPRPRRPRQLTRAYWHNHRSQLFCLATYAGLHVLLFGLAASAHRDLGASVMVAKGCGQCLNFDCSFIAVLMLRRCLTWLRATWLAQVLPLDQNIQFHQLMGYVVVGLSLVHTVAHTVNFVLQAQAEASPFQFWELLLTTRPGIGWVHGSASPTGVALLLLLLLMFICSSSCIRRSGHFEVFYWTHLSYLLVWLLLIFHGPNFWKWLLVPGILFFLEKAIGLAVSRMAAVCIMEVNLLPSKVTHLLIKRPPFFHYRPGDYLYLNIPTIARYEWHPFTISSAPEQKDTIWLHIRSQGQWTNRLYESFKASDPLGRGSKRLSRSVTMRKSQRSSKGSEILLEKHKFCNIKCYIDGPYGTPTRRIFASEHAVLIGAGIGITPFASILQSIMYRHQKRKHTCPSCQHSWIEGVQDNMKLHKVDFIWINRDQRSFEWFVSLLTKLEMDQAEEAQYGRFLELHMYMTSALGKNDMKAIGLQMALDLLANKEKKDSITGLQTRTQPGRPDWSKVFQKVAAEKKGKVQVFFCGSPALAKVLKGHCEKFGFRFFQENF
# Chain of Streptavidin (Streptomyces avidinii) (P22629 whole entry, looked up): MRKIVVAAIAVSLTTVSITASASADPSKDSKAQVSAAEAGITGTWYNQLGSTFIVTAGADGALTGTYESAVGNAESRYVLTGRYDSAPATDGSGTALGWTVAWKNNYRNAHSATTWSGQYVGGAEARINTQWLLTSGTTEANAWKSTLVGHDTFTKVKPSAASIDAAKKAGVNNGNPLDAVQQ
# Chain of Torsin-1A (Homo sapiens) (O14656 whole entry, looked up): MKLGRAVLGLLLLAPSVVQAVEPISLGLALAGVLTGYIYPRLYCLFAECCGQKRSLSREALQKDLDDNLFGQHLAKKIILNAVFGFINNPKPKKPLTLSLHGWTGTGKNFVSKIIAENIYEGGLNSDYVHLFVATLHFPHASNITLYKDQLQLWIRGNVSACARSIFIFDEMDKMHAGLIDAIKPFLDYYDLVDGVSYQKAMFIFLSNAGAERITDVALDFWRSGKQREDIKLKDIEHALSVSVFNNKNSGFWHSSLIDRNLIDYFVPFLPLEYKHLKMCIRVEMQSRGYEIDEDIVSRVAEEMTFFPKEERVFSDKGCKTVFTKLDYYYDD
# Chain of NADPH oxidase 4 (Homo sapiens) (Q9NPH5 whole entry, looked up): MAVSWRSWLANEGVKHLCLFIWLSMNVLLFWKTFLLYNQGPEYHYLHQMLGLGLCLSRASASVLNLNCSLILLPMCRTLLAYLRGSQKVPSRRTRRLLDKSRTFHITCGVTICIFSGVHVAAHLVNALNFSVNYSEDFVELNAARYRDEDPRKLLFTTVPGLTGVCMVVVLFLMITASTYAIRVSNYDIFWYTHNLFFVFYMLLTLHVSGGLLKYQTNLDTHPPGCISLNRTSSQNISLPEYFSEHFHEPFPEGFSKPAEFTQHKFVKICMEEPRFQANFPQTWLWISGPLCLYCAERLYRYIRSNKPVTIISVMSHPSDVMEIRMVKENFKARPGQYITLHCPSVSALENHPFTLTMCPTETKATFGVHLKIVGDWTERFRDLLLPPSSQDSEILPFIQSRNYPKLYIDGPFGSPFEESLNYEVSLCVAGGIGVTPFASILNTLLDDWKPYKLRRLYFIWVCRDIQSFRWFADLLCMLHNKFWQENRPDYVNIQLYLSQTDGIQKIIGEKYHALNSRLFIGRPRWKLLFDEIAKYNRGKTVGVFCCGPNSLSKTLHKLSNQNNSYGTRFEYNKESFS
# Chain of NADPH oxidase 2 (Homo sapiens) (P04839 whole entry, looked up): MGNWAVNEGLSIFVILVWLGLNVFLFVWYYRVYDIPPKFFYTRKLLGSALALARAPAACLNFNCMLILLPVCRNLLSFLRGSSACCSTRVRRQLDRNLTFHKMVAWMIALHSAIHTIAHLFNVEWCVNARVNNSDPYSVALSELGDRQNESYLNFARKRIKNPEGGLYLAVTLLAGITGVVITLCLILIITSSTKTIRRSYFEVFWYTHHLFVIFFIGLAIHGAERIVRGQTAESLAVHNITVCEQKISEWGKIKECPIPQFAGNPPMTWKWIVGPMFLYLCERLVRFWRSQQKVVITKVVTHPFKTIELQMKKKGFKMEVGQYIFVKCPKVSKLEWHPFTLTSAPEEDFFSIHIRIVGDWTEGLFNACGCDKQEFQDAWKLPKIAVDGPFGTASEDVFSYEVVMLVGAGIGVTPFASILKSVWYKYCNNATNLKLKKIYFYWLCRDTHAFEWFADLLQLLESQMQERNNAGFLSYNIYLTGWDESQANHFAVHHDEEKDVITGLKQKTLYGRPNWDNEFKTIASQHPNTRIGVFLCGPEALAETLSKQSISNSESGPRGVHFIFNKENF
Compound,composite z-score [1],z-score [2],z-score [3],z-score [4],z-score [5],composite z-score [6],composite z-score [7],composite z-score (Torsin-1A (Homo sapiens) [8]),composite z-score (Torsin-1A (Homo sapiens) [9]),composite z-score [10],z-score [11],composite z-score [12],z-score [13],z-score [14],z-score [15],z-score [16],z-score [17],z-score [18],z-score [19],z-score [20]
CN(C)CCCC[C@@H]1NC(=O)[C@@H]2C[C@H](C(=O)NCCCCCCN)[C@H](c3ccc(O)cc3)N2C1=O,0.346,0.255 (inactive),-0.481 (inactive),-0.122 (inactive),0.208 (inactive),1.19,0.554,0.613,0.901,0.945,-0.337 (inactive),1.37,1.98 (inactive),0.288 (inactive),1.28 (inactive),0.229 (inactive),-0.648,1.46 (inactive),-0.964 (inactive),1.01
COC(=O)[C@@]1(Cc2ccc(F)cc2)[C@H]2c3cc(C(=O)N(C)C)n(Cc4ccccn4)c3C[C@H]2CN1C(=O)c1ccccc1,-0.0131,-1.17 (inactive),-0.75 (inactive),-0.947 (inactive),0.431 (inactive),0.751,0.349,1.17,1.05,-0.285,-1.37 (inactive),1.13,0.755 (inactive),-0.692 (inactive),0.336 (inactive),-1.68 (inactive),0.388,0.467 (inactive),1.2 (inactive),-2.82
Cc1ccc(S[C@]2(C(=O)NCCCN(C)C)CC(=O)N(Cc3ccccc3)[C@@H]2c2ccc(CO)cc2)cc1,-0.2,-0.533 (inactive),0.294 (inactive),-0.232 (inactive),0.529 (inactive),-0.689,-0.0494,-0.883,-0.623,-1.02,0.239 (inactive),0.136,2.24 (inactive),0.077 (inactive),1.5 (inactive),0.013 (inactive),0.161,-3.38 (inactive),0.6 (inactive),1.89
CCCCC(=C=CC[C@H](O)c1ccccc1OCCO)C[C@H](O)c1cc(Cl)cc(Cl)c1O,0.121,-0.433 (inactive),-0.0417 (inactive),7.91 (inactive),1.57 (inactive),-0.18,-0.0471,0.873,0.234,0.66,-0.0999 (inactive),-0.0989,15.9 (active),2.79 (inactive),-0.179 (inactive),1.46 (inactive),0.276,-0.565 (inactive),-1.5 (inactive),-2.02
Cc1ccccc1/C=C/C=O,-0.373,-0.042 (inactive),-0.242 (inactive),-0.204 (inactive),0.834 (inactive),-0.943,-0.137,-1.41,-0.62,-0.0373,0.871 (inactive),-0.147,0.51 (inactive),0.146 (inactive),-0.0758 (inactive),0.231 (inactive),-0.265,-0.59 (inactive),-0.0992 (inactive),0.45
COc1ccc([Si](C)(C)[C@H]2[C@H](CC(=O)N3CCC[C@H]3CO)O[C@@]3(C(=O)N(Cc4cccc(N5CCC5=O)c4)c4ccccc43)[C@@H]2C)cc1,0.749,-3.02 (inactive),0.596 (inactive),1.66 (inactive),-1.2 (inactive),0.0783,-0.0132,0.633,0.594,1.49,0.689 (inactive),0.233,6.65 (inactive),1.06 (inactive),1.47 (inactive),0.696 (inactive),0.249,1.91 (inactive),0.777 (inactive),4.69
O=C1C[C@@](C(=O)O)(c2ccc([N+](=O)[O-])cc2)[C@@H](c2ccc(CO)cc2I)N1CC12CC3CC(CC(C3)C1)C2,0.0743,-5.39 (inactive),-0.142 (inactive),0.468 (inactive),3.72 (inactive),0.975,-0.12,0.663,0.381,0.617,-0.455 (inactive),0.271,27.4 (active),22.3 (active),3.79 (inactive),2.73 (inactive),-0.429,1.11 (inactive),-0.681 (inactive),1.72
COCCCNC(=O)[C@]1(Cc2ccccc2N=[N+]=[N-])N=C(c2ccc(OCCCO)cc2)O[C@@H]1c1ccccc1CN=[N+]=[N-],0.823,-5.15 (inactive),-0.421 (inactive),0.825 (inactive),-1.47 (inactive),1.11,0.442,0.673,0.57,0.26,0.871 (inactive),0.766,28.1 (active),21.2 (active),3.17 (inactive),2.71 (inactive),1.97,-0.888 (inactive),0.4 (inactive),-0.209
